# Laboratory results taken from PubChem BioAssay AID1851 (National Center for Advancing Translational Sciences (NCATS), 2009).
# Where “and” joins values, the source holds several entries; their conditions need not be identical. Equal values may be shown once. Hit rate of the full screen: of about 16,000 compounds, about 5,100 (32%) were called active. Inconclusive results (about 25%) are left out. The call rests on the fitted dose curve; in most records, active means well fitted curve in the direction sought with a large enough effect; inconclusive means small, poorly fitted or top-dose-only effect, or effect the other way; inactive means no such curve, though single readings can be large or run the other way. This is one part of the list.
# Molecular target: Cytochrome P450 3A4 (Homo sapiens) (UniProt P08684)
# Test: Cytochrome panel assay with activity outcomes
# Conditions: recombinant CYP, pro-luciferin dealkylation, luminescence, p450-cyp3a4; series mostly up to 57.1 µM
# On the % scale 0 is the no-effect control and ±100 the full control effect.
# Cytochrome P450 3A4 (Homo sapiens), sequence (P08684 whole entry, looked up): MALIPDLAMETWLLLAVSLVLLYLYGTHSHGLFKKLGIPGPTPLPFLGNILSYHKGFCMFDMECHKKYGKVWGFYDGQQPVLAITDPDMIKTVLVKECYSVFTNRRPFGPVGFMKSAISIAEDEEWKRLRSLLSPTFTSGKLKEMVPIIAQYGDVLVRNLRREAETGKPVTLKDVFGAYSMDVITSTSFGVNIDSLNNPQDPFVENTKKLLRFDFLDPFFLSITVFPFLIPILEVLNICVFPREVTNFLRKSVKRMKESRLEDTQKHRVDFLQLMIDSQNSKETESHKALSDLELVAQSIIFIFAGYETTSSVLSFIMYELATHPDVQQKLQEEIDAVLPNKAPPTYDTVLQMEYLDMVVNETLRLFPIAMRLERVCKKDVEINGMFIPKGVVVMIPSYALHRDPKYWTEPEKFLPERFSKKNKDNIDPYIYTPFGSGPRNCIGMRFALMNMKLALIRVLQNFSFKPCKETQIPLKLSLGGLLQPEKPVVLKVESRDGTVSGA
Compound,"activity, negative = inhibition",AC50
CC(C)CO/N=C1/[C@H]2O[C@@H]2[C@@H](O)[C@H]2[C@H]1CCn1c(=O)n(C)c(=O)n12,-9.68% [at 11.4 µM] (inactive),
Cc1nc2cnc(Oc3ccccc3)nc2n(Cc2cccs2)c1=O,,10 µM (active)
COc1ccc(OC[C@@H](CO)OC)cc1,-12.9% [at 11.4 µM] (inactive),
CC(C)=CCc1c(C)nc2ccccc2c1C(=O)O,,inactive
CN1CCN(c2nc(-c3ccccc3)cc(C(F)(F)F)n2)CC1,,inactive
CO/N=C(\C)CCN1CCCc2nc(C)c(C)cc21,-26.4% [at 11.4 µM] (inactive),
Cc1ccc(NC(=O)CCc2ccc(S(=O)(=O)NC3CCCCC3)cc2)cc1,,0.891 µM (active)
CC(=O)OCC(=O)[C@@]1(O)CC[C@@H]2[C@H]3CCC4=CC(=O)CC[C@]4(C)[C@]3(F)[C@@H](O)C[C@@]21C,,inactive
Cc1ccccc1C(C(=O)NCc1ccccc1)N(Cc1ccco1)C(=O)c1ccccn1 (stereo not drawn),,3.16 µM (active)
Cc1cccc(N2CCN(c3ccc(NC(=O)/C=C(/C(=O)O)c4ccccc4)cc3)CC2)c1,0.321% [at 2.29 µM] (inactive),
CCOC(=O)N/N=C1/C[C@@H](O)[C@@H](O)[C@@H]2[C@@H]3C(=O)N([C@@H](C)c4ccccc4)C(=O)[C@H]3CC[C@H]12,-23.4% [at 11.4 µM] (inactive),
O=C(O)[C@@H](S)[C@H](S)C(=O)O,-14.7% [at 11.4 µM] (inactive),
COc1cccc(-c2nc(N(C)C)c3ccccc3n2)c1,,5.01 µM (active)
CN(C)c1ncc2nc(CCc3ccccc3)c(=O)n(Cc3cccs3)c2n1,,10 µM (active)
COCOc1ccc(Br)cc1C(=O)[C@H]1O[C@H]1c1cccc(OC)c1,,3.98 µM (active)
CC(C)NC[C@@H](O)COc1ccc(COCCOC(C)C)cc1,,inactive
COCCn1c(=O)cnc2cnc(Nc3cccc(OC)c3)nc21,,15.8 µM (active)
O=C1CSC2(CCN(CCCN3c4ccccc4Sc4ccc(Cl)cc43)CC2)N1,-14.4% [at 11.4 µM] (inactive),
CC[N+](CC)(CC)CC,,inactive
CC#CCCCC(=O)Nc1ccc(C(=O)O)cc1,,inactive
COc1cccc(-c2cc(NCc3ccccc3OC)ncn2)c1,,15.8 µM (active)
CC(C)[C@H](N)c1nnc(SC/C=C/c2ccccc2)o1,,1.26 µM (active)
Cc1ccc2c(c1)N(CC(=O)NC1CCCc3ccccc31)C(=O)CO2 (stereo not drawn),,7.08 µM (active)
c1ccc(-c2nnc(SCc3nc4ccccc4[nH]3)n2Cc2ccco2)cc1,,2 µM (active)

Compound,"activity, negative = inhibition",AC50
O=C1C[C@@H](O)[C@@H](O)[C@H]2[C@@H]3C(=O)N(c4cccc(Oc5ccccc5)c4)C(=O)[C@@H]3CC[C@H]12,-19.7% [at 11.4 µM] (inactive) and -7.2% [at 11.4 µM] (inactive),
CCN1CCN(c2nc3c(c(=O)[nH]c(=O)n3C)n2CCCSc2ncccn2)CC1,,inactive
COc1cccc(-c2csc(N3CCN(C(=S)Nc4ccccc4)CC3)n2)c1,,8.91 µM (active)
COC(=O)c1ccc(NC(=O)c2ccccc2)o1,-12.8% [at 2.29 µM] (inactive),
O=C(Nc1ccccc1)N1CCOCC1,,inactive
CCn1c(SC)nnc1C1CCN(S(=O)(=O)c2ccc(OC)cc2)CC1,,inactive
NC(N)=NC[C@@H]1CCCCCCN1,-2.73% [at 11.4 µM] (inactive),
C[C@@H](C(=O)NCc1ccccn1)[C@@H]1C[C@@]1(C)[C@@H](NC(=O)OCc1ccccc1)c1ccccc1,,10 µM (active)
COCCN1CN=C(Nc2nc3ccccc3s2)NC1,,inactive
COC(=O)[C@@H]1[C@@H]2C[C@H]3c4[nH]c5ccccc5c4CCN3C[C@@H]2CC[C@@H]1OS(=O)(=O)O,0.48% [at 11.4 µM] (inactive),
O=C(NCc1cccnc1)[C@@H]1[C@@H](C(=O)O)[C@H]2CC[C@@H]1O2,-23.9% [at 11.4 µM] (inactive),
Cc1cccc[n+]1CC(=O)Nc1ccc([N+](=O)[O-])cc1Cl,,inactive
O=C(O)/C=C\C(=O)NCc1ccccc1,,inactive
COc1ccccc1CN1CC[C@@]2(CCCN(C(=O)c3cccn3C)C2)C1,,12.6 µM (active)
CC12CCC(C(=O)Nc3ncc([N+](=O)[O-])s3)(OC1=O)C2(C)C (stereo not drawn),,15.8 µM (active)
O=C(O)C1CCN(c2c([N+](=O)[O-])cc(C(F)(F)F)cc2[N+](=O)[O-])CC1,,inactive
COc1ccc(/C=C2\CCCC3C2=NN(C(=O)c2ccco2)C3c2ccc(OC)c(OC)c2)cc1OC (stereo not drawn),,7.94 µM (active)
O=C(/C=C/c1ccccc1)N1CCN(Cc2nc3ccccc3c(=O)[nH]2)CC1,,inactive
CC(=O)Nc1c(C)nn(-c2ccc(C)c(C)c2)c1C,-3.89% [at 11.4 µM] (inactive),
O=C(NCc1ccccc1)C12CN(Cc3ccccc3)CC1C(c1cccc([N+](=O)[O-])c1)=NO2 (stereo not drawn),,7.08 µM (active)
CCN(CC)S(=O)(=O)c1ccc2c(c1)nc(SCC(=O)N1CCOCC1)n2-c1ccccc1OC,,3.98 µM (active)
COc1cccc([C@@H]2Oc3ccc(OC)cc3/C(=N/O[C@@H](C)CN3CCCc4nc(C)c(C)cc43)[C@@H]2O)c1,,3.16 µM (active)
O=C(CN(CC1CCCO1)C(=O)CNS(=O)(=O)c1ccc(Cl)cc1)NCCc1ccccc1 (stereo not drawn),,11.2 µM (active)
CCn1c(SCC(=O)N/N=C/C=C\c2ccccc2[N+](=O)[O-])nnc1-c1ccccc1,,12.6 µM (active)
